Laboratory results published in PubChem BioAssay (Tox21).
Values joined by “and” are separate entries in the source; they are usually repeats but may differ in a detail not shown here. Equal values may be shown once. Results filed as inconclusive are left out. More than one record can exist for a structure, and the calls need not agree. Active and inactive are the calls of the source. Calls follow the shape of the dose curve; as a rule, active = well fitted curve in the direction sought with a large enough effect in the repeat runs; inconclusive = weak or mixed curves; inactive = no such curve, though single readings can be large; an effect the other way counts as inactive or inconclusive.

Legend:
[1] = qHTS RealTime-Glo MT Cell Viability Assay in HepG2 cells - 40 hour (AID 1224870); also: nearly all actives have a fitted effect of over 50% in size
In short: (§1)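 HepG2 cells mixed with RealTime-Glo MT reagents (NanoLuc plus cell-permeant prosubstrate) were seeded at 600 cells/well, incubated 5 h at 37 C/5% CO2, then pinned with compounds in DMSO; nonlytic luminescence tracked viability during 40 h treatment.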

[2] = A CellTox Green Cytotoxicity Assay to monitor cytotoxicity in HEK293 cells - 40 hour (AID 1224871); also: nearly all actives have a fitted effect of over 45% in size
In short: (§2)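 Each value comes from one timepoint of a single continuous run in which HEK293 cells with CellTox Green were exposed to compound for up to 40 h at 37 C, dye fluorescence rising with cell death.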

[3] = qHTS RealTime-Glo MT Cell Viability Assay in HEK293 cells - 16 hour (AID 1224872); also: nearly all actives have a fitted effect of over 50% in size; also: potency is read from the fitted curve at half-maximal effect
In short: (§3)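 HEK293 cells seeded with NanoLuc/prosubstrate reagent, rested 5 h at 37 C, then dosed and kept at 37 C up to 40 h. Nonlytic real-time luminescence from viable cells read at 0, 8, 16, 24, 32 and 40 h.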

[4] = qHTS RealTime-Glo MT Cell Viability Assay in HepG2 cells - 8 hour (AID 1224873); also: nearly all actives have a fitted effect of over 55% in size
In short: as §1

[5] = qHTS RealTime-Glo MT Cell Viability Assay in HEK293 cells - 40 hour (AID 1224874); conditions: RealTime-Glo luminescence; max response: stronger effect = lower value; also: nearly all actives have a fitted effect of over 50% in size; also: potency is read from the fitted curve at half-maximal effect
In short: (§4)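 qHTS format; HEK293 cells with NanoLuc/prosubstrate reagent, 37 C/5% CO2 for 5 h pre-dosing; compounds 23 nL in DMSO; luminescence at each time point reflects viable cells.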

[6] = A CellTox Green Cytotoxicity Assay to monitor cytotoxicity in HEK293 cells - 24 hour (AID 1224875); also: series mostly up to about 77 µM; nearly all actives have a fitted effect of over 45% in size
In short: as §2

[7] = A CellTox Green Cytotoxicity Assay to monitor cytotoxicity in HepG2 cells - 16 hour (AID 1224876); also: nearly all actives have a fitted effect of over 45% in size
In short: (§5)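 Continuous culture of HepG2 cells with a membrane-impermeant DNA dye; rising fluorescence marks dead cells. Compound exposure lasted up to 40 h at 37 C, with reads every 8 h from 0 h.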

[8] = qHTS RealTime-Glo MT Cell Viability Assay in HepG2 cells - 32 hour (AID 1224877); also: nearly all actives have a fitted effect of over 55% in size
In short: (§6)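 HepG2 cells (600/well) were dispensed with RealTime-Glo reagents, incubated 5 h at 37 °C, then treated with compounds in DMSO for up to 40 h. Nonlytic NanoLuc luminescence reflecting viable cells was read at each stated time point.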

[9] = A CellTox Green Cytotoxicity Assay to monitor cytotoxicity in HepG2 cells - 24 hour (AID 1224878); also: nearly all actives have a fitted effect of over 45% in size; also: potency is read from the fitted curve at half-maximal effect
In short: as §5

[10] = A CellTox Green Cytotoxicity Assay to monitor cytotoxicity in HepG2 cells - 40 hour (AID 1224879); also: nearly all actives have a fitted effect of over 40% in size
In short: as §5

[11] = qHTS RealTime-Glo MT Cell Viability Assay in HEK293 cells - 0 hour (AID 1224880)
In short: as §4

[12] = A CellTox Green Cytotoxicity Assay to monitor cytotoxicity in HEK293 cells - 32 hour (AID 1224881); also: nearly all actives have a fitted effect of over 40% in size
In short: as §2

[13] = A CellTox Green Cytotoxicity Assay to monitor cytotoxicity in HepG2 cells - 0 hour (AID 1224882); also: nearly all actives have a fitted effect of over 35% in size
In short: as §5

[14] = A CellTox Green Cytotoxicity Assay to monitor cytotoxicity in HepG2 cells - 32 hour (AID 1224883); also: nearly all actives have a fitted effect of over 50% in size
In short: as §5

[15] = A CellTox Green Cytotoxicity Assay to monitor cytotoxicity in HEK293 cells - 8 hour (AID 1224884); also: nearly all actives have a fitted effect of over 35% in size
In short: as §2

[16] = qHTS RealTime-Glo MT Cell Viability Assay in HepG2 cells - 16 hour (AID 1224885); also: nearly all actives have a fitted effect of over 50% in size
In short: as §6

[17] = qHTS RealTime-Glo MT Cell Viability Assay in HEK293 cells - 24 hour (AID 1224886); also: nearly all actives have a fitted effect of over 50% in size; also: potency is read from the fitted curve at half-maximal effect
In short: as §3

[18] = qHTS RealTime-Glo MT Cell Viability Assay in HEK293 cells - 8 hour (AID 1224887); also: nearly all actives have a fitted effect of over 50% in size; also: potency is read from the fitted curve at half-maximal effect
In short: as §4

[19] = A CellTox Green Cytotoxicity Assay to monitor cytotoxicity in HEK293 cells - 16 hour (AID 1224888); also: nearly all actives have a fitted effect of over 35% in size
In short: as §2

[20] = qHTS RealTime-Glo MT Cell Viability Assay in HepG2 cells - 0 hour (AID 1224889); also: nearly all actives have a fitted effect of over 50% in size
In short: as §6
% is scaled to controls: 0 for no effect and ±100 for the full control effect.

C/C=C(C)/C=C/C=C(C)C
inactive: Potency [1] | Potency [2] | Potency [3] | Potency [4] | max response [5] -28.6% and 16.8% | Potency [6] | Potency [7] | Potency [8] | Potency [9] | Potency [10] | Potency [11] | Potency [12] | Potency [13] | Potency [14] | Potency [15] | Potency [16] | Potency [17] | Potency [18] | Potency [19] | Potency [20]

O=S(=O)(O)c1cc(S(=O)(=O)O)c2c(N=Nc3ccccc3)c(O)ccc2c1
inactive: Potency [1] | Potency [2] | Potency [3] | Potency [4] | max response [5] -20.2% | Potency [6] | Potency [7] | Potency [8] | Potency [9] | Potency [10] | Potency [11] | Potency [12] | Potency [13] | Potency [14] | Potency [15] | Potency [16] | Potency [17] | Potency [18] | Potency [19] | Potency [20]

O=C(Oc1ccccc1)c1ccc(O)cc1
inactive: Potency [1] | Potency [2] | Potency [3] | Potency [4] | max response [5] -21.6% and -15.5% | Potency [6] | Potency [7] | Potency [8] | Potency [9] | Potency [10] | Potency [11] | Potency [12] | Potency [13] | Potency [14] | Potency [15] | Potency [16] | Potency [17] | Potency [18] | Potency [19] | Potency [20]

OC1CCCC1
inactive: Potency [1] | Potency [2] | Potency [3] | Potency [4] | max response [5] 8.58% and -2.67% | Potency [6] | Potency [7] | Potency [8] | Potency [9] | Potency [10] | Potency [11] | Potency [12] | Potency [13] | Potency [14] | Potency [15] | Potency [16] | Potency [17] | Potency [18] | Potency [19] | Potency [20]

CCC(C)C=O (configuration not stated)
active: Potency [5] 3.09 µM
inactive and 13.8 µM (active): Potency [18]
inactive and 6.92 µM (active): Potency [3]
inactive and 3.89 µM (active): Potency [17]
inactive and 21.9 µM (active): Potency [9]
inactive: Potency [1] | Potency [2] | Potency [4] | max response [5] -3.52% | Potency [6] | Potency [7] | Potency [8] | Potency [10] | Potency [11] | Potency [13] | Potency [14] | Potency [15] | Potency [16] | Potency [19] | Potency [20]

CC(C)Cc1ccccc1
inactive: Potency [1] | Potency [2] | Potency [3] | Potency [4] | max response [5] 14.2% and -0.413% | Potency [7] | Potency [8] | Potency [9] | Potency [10] | Potency [11] | Potency [12] | Potency [13] | Potency [14] | Potency [15] | Potency [16] | Potency [17] | Potency [18] | Potency [19] | Potency [20]

C=C(C)C(=O)OCCC[Si](OC)(OC)OC
inactive: Potency [1] | Potency [2] | Potency [3] | Potency [4] | max response [5] 1.98% and 0.0703% | Potency [7] | Potency [8] | Potency [9] | Potency [10] | Potency [11] | Potency [12] | Potency [13] | Potency [14] | Potency [15] | Potency [16] | Potency [17] | Potency [18] | Potency [19] | Potency [20]

CC(C)(CO)COC(=O)C(C)(C)CO
inactive: Potency [1] | Potency [2] | Potency [3] | Potency [4] | max response [5] 0.943% and 3.19% | Potency [7] | Potency [8] | Potency [9] | Potency [10] | Potency [11] | Potency [12] | Potency [13] | Potency [14] | Potency [15] | Potency [16] | Potency [17] | Potency [18] | Potency [19] | Potency [20]

Oc1ccc2ccccc2c1N=Nc1ccccc1
inactive: Potency [1] | Potency [2] | Potency [3] | Potency [4] | max response [5] 32.3% | Potency [6] | Potency [7] | Potency [8] | Potency [9] | Potency [10] | Potency [11] | Potency [12] | Potency [13] | Potency [14] | Potency [15] | Potency [16] | Potency [17] | Potency [19] | Potency [20]

O=C(c1cc(O)c(O)c(O)c1)c1ccc(O)c(O)c1O
inactive: Potency [1] | Potency [2] | Potency [3] | Potency [4] | max response [5] -21.1% and -21.4% and -9.65% | Potency [6] | Potency [7] | Potency [8] | Potency [9] | Potency [10] | Potency [11] | Potency [13] | Potency [14] | Potency [15] | Potency [16] | Potency [17] | Potency [18] | Potency [19] | Potency [20]

OC[C@@H](O)[C@@H](O)[C@H](O)[C@@H](O)CO
inactive: Potency [1] | Potency [2] | Potency [3] | Potency [4] | max response [5] -13% and 0.936% | Potency [6] | Potency [7] | Potency [8] | Potency [9] | Potency [10] | Potency [11] | Potency [13] | Potency [14] | Potency [15] | Potency [16] | Potency [17] | Potency [18] | Potency [19] | Potency [20]

OCC1CCCO1 (configuration not stated)
inactive: Potency [1] | Potency [2] | Potency [3] | Potency [4] | max response [5] 1.79% and -10.7% | Potency [7] | Potency [8] | Potency [9] | Potency [10] | Potency [11] | Potency [12] | Potency [13] | Potency [14] | Potency [15] | Potency [16] | Potency [17] | Potency [18] | Potency [19] | Potency [20]

COC(=O)c1ccccc1O
inactive: Potency [1] | Potency [2] | Potency [3] | Potency [4] | max response [5] -1.26% and 16.9% | Potency [7] | Potency [8] | Potency [9] | Potency [10] | Potency [11] | Potency [12] | Potency [13] | Potency [14] | Potency [15] | Potency [16] | Potency [17] | Potency [18] | Potency [19] | Potency [20]
